The values below come from PubChem BioAssay.

Calls of active or inactive are those of the source.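 The calls were made as follows, unless noted: active = NADPH fluorescence slope more negative than the mean of all samples by about 3 SD, 99.7% confidence; inactive = the rest.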

Assay [1] is described as follows: inhibitors of TNFa-induced NFkB p65 translocation, primary screen, imaging, HUVEC, MLSMR starter and 10KST1 sets (AID 438;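 active = inhibition above 20% together with a positive visual image hit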;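 also: compound added about 3h40 before a 20 min TNFalpha stimulation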;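 as to inhibition: signal is the nuclear over cytoplasmic p65 intensity ratio per well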). The note with it: HUVEC TNFa-induced p65 nuclear translocation; cell count: measured here: nuclei count (cytotoxicity indicator), at 2.08 µM; inhibition: at 2 µM, stronger effect = higher value, 0% TNFa-plus-vehicle, 100% no-TNFa wells.
Assay [2] in a line: reduction of polyQ htt aggregates in cells – imaging, exon1htt(103Q)mCFP cells, high-content imaging, primary screen (AID 483;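 active = visual image review flags a hit and inhibition of aggregation exceeds 20%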;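 also: compound exposure lasted 3 days before fixation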;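 as to nuclei count: percent of the per-plate median nuclei count of sample wells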). The note with it: exon1htt(103Q)mCFP cell line, aggregate imaging, at 2 µM; inhibition of aggregation: stronger effect = higher value; nuclei count: measured here: cell count, toxicity.
Assay [3] can be described thus: endothelial E-selectin expression blockers – imaging, HUVEC, immunofluorescence, MLSMR starter and 10KST1 sets, primary screen (AID 487;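 active = visually confirmed hit in the image check and inhibition above 20%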;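 as to inhibition: signal is fraction of cell area covered by stained E-selectin grains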;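 as to nuclei count: 100% = median nuclei count of all wells on the same plate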). To be noted: HUVEC TNFalpha-induced E-selectin immunofluorescence imaging, at 2 µM; inhibition: stronger effect = higher value; nuclei count: measured here: cell number, toxicity.
For assay [4], the target named is Voltage-gated potassium channel subunit beta-2 (Rattus norvegicus) (UniProt P62483). The experiment in a line: inhibitors of rat Kvbeta2 reductase activity – biochemical, NADPH fluorescence, primary screen (AID 622;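 active = fluorescence slope higher than the sample average by over 3 SD, cut at about -0.22 in these data, passing the limit was not always enough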;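 also: slope of raw intensity against log time taken from 70 to 1610 s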). The note with it: recombinant KvBeta, 4-cyanobenzaldehyde reduction, at 10 µM, stronger effect = higher value.
Sequence of Voltage-gated potassium channel subunit beta-2 (Rattus norvegicus) (P62483 whole entry, looked up): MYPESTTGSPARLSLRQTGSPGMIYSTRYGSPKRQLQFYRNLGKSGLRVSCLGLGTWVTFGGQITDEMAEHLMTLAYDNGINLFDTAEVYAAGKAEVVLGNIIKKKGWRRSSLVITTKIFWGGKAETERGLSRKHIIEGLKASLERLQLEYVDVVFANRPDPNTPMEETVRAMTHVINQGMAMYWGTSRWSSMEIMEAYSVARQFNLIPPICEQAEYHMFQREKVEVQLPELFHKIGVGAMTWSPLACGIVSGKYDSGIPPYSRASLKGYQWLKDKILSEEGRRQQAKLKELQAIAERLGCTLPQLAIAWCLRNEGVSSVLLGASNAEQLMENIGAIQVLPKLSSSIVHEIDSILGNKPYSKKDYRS
For assay [5] the target is unchanged. Kind of assay: enhancers of rat Kvbeta2 NADPH turnover – biochemical, NADPH fluorescence, primary screen (AID 623).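 Also: fluorescence intensity change per second fitted from 20 to 320 s.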 The note with it: Recombinant KvBeta, NADPH fluorescence decrease slope, 10 min; at 10 µM; stronger effect = lower value.
Assay [6] deals with Alpha-2C adrenergic receptor (Homo sapiens) (UniProt P18825). Kind of assay: compounds altering alpha2C-coupled GIRK flux – cell-based, HEK293 alpha2C/GIRK1/2, thallium flux, primary screen (AID 624;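 active = fluorescence slope after compound addition differing from the mean of all screened samples at 99.7% confidence, in either direction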;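 also: slope of fluorescence ratio to pre-addition baseline per second over 15 to 24 s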). The note with it: thallium flux BTC fluorescence, at 10 µM, actives lie on both sides.
Sequence of Alpha-2C adrenergic receptor (Homo sapiens) (P18825 whole entry, looked up): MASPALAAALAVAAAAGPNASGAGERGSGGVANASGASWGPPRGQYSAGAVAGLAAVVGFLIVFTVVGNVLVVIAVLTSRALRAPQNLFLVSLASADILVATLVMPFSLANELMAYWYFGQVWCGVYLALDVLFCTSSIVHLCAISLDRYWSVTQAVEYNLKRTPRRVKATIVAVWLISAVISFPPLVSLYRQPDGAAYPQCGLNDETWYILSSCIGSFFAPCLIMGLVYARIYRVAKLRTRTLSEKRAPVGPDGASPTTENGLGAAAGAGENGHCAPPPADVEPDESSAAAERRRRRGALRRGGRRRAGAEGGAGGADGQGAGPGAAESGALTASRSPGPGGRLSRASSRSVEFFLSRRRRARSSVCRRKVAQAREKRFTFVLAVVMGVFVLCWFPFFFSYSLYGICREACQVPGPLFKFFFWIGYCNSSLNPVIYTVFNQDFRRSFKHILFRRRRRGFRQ
Assay [7] is described as follows: blockers of RIG-like receptor reporter activation – cell-based, Sendai virus stimulus, luciferase, 10K MLSCN set, TLR/RLR signaling modifier project, primary screen (AID 602276;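 active = inhibition at or above 50% at 10 µM; inactive = inhibition below 50%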;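 also: firefly luciferase from ISG56 promoter only with Renilla not read in this screen; 0% = Sendai virus plus DMSO and 100% = medium plus DMSO without virus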). To be noted: HEK293 RL24 IRF3 luciferase reporter, at 10 µM, stronger effect = higher value.
A short description of assay [8]: TLR3 IRF3 reporter activation blockers – cell-based, poly I:C stimulus, luciferase, 10K MLSCN set, primary screen (AID 602277;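 active = inhibition of the reporter signal at or above 50%; inactive = inhibition below 50%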). To be noted: HEK293-TLR3 RL24 IRF3 luciferase reporter, at 10 µM, stronger effect = higher value.

With `Cc1ccc2[nH]c(=O)c(-c3noc(-c4ccncc4)n3)cc2c1`, the cell count in assay [1] amounted to 474. The inhibition (usually the drop in the measured response relative to a control, in per cent) was -9.1% (inactive) in assay [1], -51% (inactive) in assay [3], 8.49% (inactive) in assay [7] and 12.4% (inactive) in assay [8]. Also, the inhibition of aggregation in assay [2] is -82.1% (inactive). For the same compound, the results for the nuclei count in assay [2] and in assay [3] were 65% and 93.8%, respectively. Also, in assay [4], the fluorescence slope was -0.31 (inactive). The NADPH fluorescence slope in assay [5] was -6e-05 (inactive). The slope in assay [6] was 0.0054 (inactive).
In the case of `CCN1CCCC1CN=Cc1c(O)n(-c2ccccc2)c(=O)c2ccccc12` (centres undefined), the cell count in assay [1] stood at 609. Also, the inhibition is -0.3% (inactive) in assay [1], -12.1% (inactive) in assay [3], -6.81% (inactive) in assay [7] and 16.9% (inactive) in assay [8]. In addition, the inhibition of aggregation in assay [2] was -8.1% (inactive). The nuclei count in assay [2] is 109%; in assay [3], 97.6%. The fluorescence slope in assay [4] is -0.598 (inactive). Moreover, the NADPH fluorescence slope in assay [5] was -2e-05 (inactive). In addition, the slope in assay [6] is 0.00513 (inactive).
On to `COc1ccc(C)cc1NS(=O)(=O)c1ccc(NS(=O)(=O)c2ccc(NC(C)=O)cc2)cc1`, for which, in assay [1], the cell count stood at 345. Moreover, the inhibition in assay [1] was -7.8% (inactive); in assay [3] it was -16.4% (inactive); in assay [7], 19.9% (inactive); in assay [8], 24.8% (inactive). For the same compound, the inhibition of aggregation in assay [2] is -15.2% (inactive). For the same compound, the nuclei count is 99.4% in assay [2] and 119% in assay [3]. Also, the fluorescence slope in assay [4] is -0.514 (inactive). Further, in assay [5], the NADPH fluorescence slope is -6e-05 (inactive). In assay [6], the slope is 0.00545 (inactive).
`Cn1c(=O)[nH]c(=O)c2c1ncn2CCN1CCOCC1`: the cell count in assay [1] was 696. Further, the inhibition in assay [1] was -12.1% (inactive); in assay [3] it was -6.5% (inactive); in assay [7], 8.85% (inactive); in assay [8], 16.4% (inactive). In addition, in assay [2], the inhibition of aggregation was -10.8% (inactive). In addition, the nuclei count in assay [2] turned out to be 107%; in assay [3], 102%. In addition, the fluorescence slope in assay [4] is -0.512 (inactive). Moreover, in assay [5], the NADPH fluorescence slope is 1.1e-05 (inactive). In assay [6], the slope is 0.00632 (inactive).
Turning to `Cc1ccccc1-c1nc(CS(=O)(=O)CC(=O)NCc2ccc3c(c2)OCO3)c(C)o1`, the cell count in assay [1] amounted to 676. The inhibition is -0.6% (inactive) in assay [1], -6.5% (inactive) in assay [3], 24.2% (inactive) in assay [7] and 17% (inactive) in assay [8]. In addition, in assay [2], the inhibition of aggregation was -60.8% (inactive). The results for the nuclei count in assay [2] and in assay [3] were 115% and 110%, respectively. For the same compound, in assay [4], the fluorescence slope is -0.497 (inactive). In addition, the NADPH fluorescence slope in assay [5] was -2.5e-05 (inactive). Also, in assay [6], the slope is 0.0071 (inactive).
Consider `Cc1cc2cc(CN(CC3CCCO3)C(=O)c3cnccn3)c(=O)[nH]c2cc1C` (centres undefined), for which the cell count in assay [1] is 330. Moreover, the inhibition in assay [1] was 5.3% (inactive); in assay [3], -22.4% (inactive); in assay [7], -3.76% (inactive); in assay [8], -3.05% (inactive). Further, the inhibition of aggregation in assay [2] was -0.3% (inactive). Moreover, the nuclei count is 107% in assay [2] and 125% in assay [3]. Further, the fluorescence slope in assay [4] was -0.592 (inactive). The NADPH fluorescence slope in assay [5] is -5.9e-05 (inactive). Moreover, in assay [6], the slope was 0.00376 (inactive).
As for `CN1CCN(C(=O)NC2CCCN2S(=O)(=O)c2ccc(Cl)cc2)CC1` (centres undefined), the cell count in assay [1] is 528. The inhibition in assay [1] was -20.6% (inactive); in assay [3], 31.3% (inactive); in assay [7], 0.971% (inactive); in assay [8] it was 21.8% (inactive). For the same compound, in assay [2], the inhibition of aggregation is 11.5% (inactive). Moreover, the nuclei count in assay [2] worked out at 106%; in assay [3], 105%. In addition, in assay [4], the fluorescence slope is -0.493 (inactive). In assay [5], the NADPH fluorescence slope was -5.8e-05 (inactive). In assay [6], the slope was 0.00636 (inactive).
With `CCOc1ccc(N(CC(=O)Nc2ccc(C)c(C)c2)S(=O)(=O)c2c(C)noc2C)cc1`, in assay [1], the cell count turned out to be 713. The inhibition in assay [1] is 0% (inactive); in assay [3], -29% (inactive); in assay [7] it was 13.3% (inactive); in assay [8] it was 27.5% (inactive). For the same compound, the inhibition of aggregation in assay [2] is -19.3% (inactive). For the same compound, the nuclei count in assay [2] came to 86.1%; in assay [3], 100%. In addition, the fluorescence slope in assay [4] was -0.554 (inactive). Further, the NADPH fluorescence slope in assay [5] was -7.2e-07 (inactive). Moreover, the slope in assay [6] is 0.00659 (inactive).
As for `COc1ccc(N(CC(=O)NCCSC(C)(C)C)S(C)(=O)=O)c(OC)c1`, the cell count in assay [1] was 387. In addition, the inhibition in assay [1] was -1.4% (inactive); in assay [3], -18.2% (inactive); in assay [7], 18.9% (inactive); in assay [8], 20.9% (inactive). Also, in assay [2], the inhibition of aggregation was 12.9% (inactive). Besides, the nuclei count in assay [2] amounted to 104%; in assay [3], 120%. The fluorescence slope in assay [4] was -0.537 (inactive). In addition, the NADPH fluorescence slope in assay [5] is 0.000155 (inactive). For the same compound, the slope in assay [6] was 0.00708 (inactive).
With `COc1ccc(N2CCN(CCCNC(=O)CC3Oc4ccc(C)cc4NC3=O)CC2)cc1` (centres undefined), the cell count in assay [1] was found to be 581. Also, the inhibition in assay [1] is 0.9% (inactive); in assay [3] it was -40.7% (inactive); in assay [7], 12.9% (inactive); in assay [8], 22.1% (inactive). Further, the inhibition of aggregation in assay [2] is 11.6% (inactive). In addition, the nuclei count in assay [2] turned out to be 104%; in assay [3] it was 130%. Moreover, the fluorescence slope in assay [4] was -0.472 (inactive). Also, the NADPH fluorescence slope in assay [5] is 1.7e-05 (inactive). In addition, the slope in assay [6] was 0.00619 (inactive).
Consider `Cc1[nH]c(C(=O)N2CCCCC2)c(C)c1C(=O)NC1CCCCC1`, for which the cell count in assay [1] came to 425. The inhibition is 0.5% (inactive) in assay [1], -49.8% (inactive) in assay [3], 5.02% (inactive) in assay [7] and 4.54% (inactive) in assay [8]. Further, the inhibition of aggregation in assay [2] is 6.3% (inactive). Besides, the nuclei count came out at 97.4% in assay [2] and 123% in assay [3]. The fluorescence slope in assay [4] was -0.528 (inactive). In addition, the NADPH fluorescence slope in assay [5] was 2.6e-05 (inactive). For the same compound, the slope in assay [6] was 0.00631 (inactive).
As to `COc1ccc(CCNC(=O)c2ccncc2)cc1OC`, the cell count in assay [1] is 162. In addition, the inhibition in assay [1] is -18.8% (inactive); in assay [3], 11.2% (inactive); in assay [7], 17.7% (inactive); in assay [8], 19.9% (inactive). The inhibition of aggregation in assay [2] was 10.4% (inactive). Further, the nuclei count worked out at 95.7% in assay [2] and 90% in assay [3]. The fluorescence slope in assay [4] was -0.499 (inactive). In addition, the NADPH fluorescence slope in assay [5] is -4.1e-05 (inactive). For the same compound, the slope in assay [6] is 0.00561 (inactive).
For `COc1cccc(S(=O)(=O)Nc2ccc(C(=O)N3CCN(C(=O)c4ccco4)CC3)cc2)c1`, in assay [1], the cell count came out at 448. The inhibition in assay [1] is -3.9% (inactive); in assay [3], -65.5% (inactive); in assay [7] it was 8.1% (inactive); in assay [8] it was 7.91% (inactive). In assay [2], the inhibition of aggregation was -8% (inactive). Further, the nuclei count in assay [2] is 108%; in assay [3], 124%. For the same compound, in assay [4], the fluorescence slope was -0.507 (inactive). The NADPH fluorescence slope in assay [5] is -3.8e-05 (inactive). The slope in assay [6] was 0.00603 (inactive).
As to `Clc1ccc(Nc2ncnc3c2cnn3-c2ccccc2)cc1`, the cell count in assay [1] is 703. The inhibition is 0% (inactive) in assay [1], -14.4% (inactive) in assay [3], -24% (inactive) in assay [7] and -67.8% (inactive) in assay [8]. In addition, the inhibition of aggregation in assay [2] is 19% (inactive). Besides, the values for the nuclei count in assay [2] and in assay [3] were 95.2% and 105%, respectively. For the same compound, in assay [4], the fluorescence slope was -0.496 (inactive). Moreover, in assay [5], the NADPH fluorescence slope is -1.9e-05 (inactive). The slope in assay [6] was 0.0059 (inactive).
